# PubChem BioAssay (Tox21)
# Where “and” joins values, the source holds several entries; their conditions need not be identical. Identical values can stand only once. Results filed as inconclusive are left out. Entries that show only a call come without a potency. Where a structure was tested more than once in an assay, its records may differ in their call. Calls of active or inactive are those of the source. Unless noted, calls come from the whole dose curve.
# Tested on: not listed separately
# Experiment: qHTS assay to identify small molecule agonists of the sonic hedgehog signaling (Shh) pathway (AID 1259368);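 note: NIH/3T3-derived 3T3Gli1-Luc cells carrying a stable Gli1-driven firefly luciferase reporter; nearly all actives have a fitted effect of over 15% in size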
# Details: NIH/3T3 Gli1-Luc reporter, luciferase, 24 h, stronger effect = higher value; series mostly up to 92.4 µM
# Procedure, shortened: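 Hedgehog pathway agonism scored by increased firefly luciferase luminescence in 3T3Gli1-Luc cells treated 24 hr at 37 C; detection used a 30 min room-temperature reagent incubation.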
row,Compound,outcome
1,c1ccc(OP(Oc2ccccc2)Oc2ccccc2)cc1,inactive
2,COC(=O)c1ccccc1N,inactive
3,CCOP(=S)(OCC)Oc1cnc2ccccc2n1,inactive
4,CCCN(CCC)N=O,inactive
5,CN(N=O)c1ccccc1,inactive
6,CC(C)OC(=O)Nc1cccc(Cl)c1,inactive
7,CCCCOC(=O)c1ccccc1C(=O)OCCCC,inactive
8,CCCCN(CCCC)SN(C)C(=O)Oc1cccc2c1OC(C)(C)C2,inactive
9,CC(NC(C)(C)C)C(=O)c1cccc(Cl)c1 (stereo not drawn),inactive
10,CC(C)(C)C(O)(CCc1ccc(Cl)cc1)Cn1cncn1 (stereo not drawn),inactive
11,CC(C)C#N,inactive
12,Cc1cc(Cl)ccc1O,inactive
13,O=S(=O)(c1ccc(O)cc1)c1ccc(O)cc1,inactive
14,Cc1ccc([N+](=O)[O-])cc1C,inactive
15,C1CN2CCN1CC2,inactive
16,CC(C)(Cl)Cl,inactive
17,CC(C)(C)OOC(=O)c1ccccc1,inactive
18,CCc1cccc(C)c1N(C(=O)CCl)C(C)COC (stereo not drawn),inactive
19,c1ccc2c(c1)Oc1ccccc1O2,inactive

row,Compound,outcome
1,O=[N+]([O-])c1ccc(Oc2ccc(Cl)cc2Cl)cc1,inactive
2,CCC[N+](=O)[O-],inactive
3,Nc1c(Cl)c(Cl)nc(C(=O)O)c1Cl,inactive
4,CC(=O)C=C(C)C,inactive
5,C#CC(C)(C)NC(=O)c1cc(Cl)cc(Cl)c1,inactive
6,CN(C)CCO,inactive
7,OC(O)C(Cl)(Cl)Cl,inactive
8,CC1C=[C-]C=C1.[C-]#[O+].[C-]#[O+].[C-]#[O+].[Mn],inactive
9,CCN(CC)c1ccccc1,inactive
10,CCC(C)(CC)c1cc(NC(=O)c2c(OC)cccc2OC)on1,inactive
11,CCC12COCN1COC2,inactive
12,CC(C)NC(=O)N1CC(=O)N(c2cc(Cl)cc(Cl)c2)C1=O,inactive
13,C1CC2OC2CC1C1CO1 (stereo not drawn),inactive
14,CC(C#N)CCC#N (stereo not drawn),inactive
15,Nc1ccccc1C(=O)O,inactive
16,CCOP(=S)(OCC)SCCSCC,inactive
17,[O-][Cl+2]([O-])O,inactive
18,Clc1cccc(Cl)c1Cl,inactive

# Tested on: not listed separately
# Experiment: qHTS assay to identify small molecule antagonists of the sonic hedgehog signaling (Shh) pathway (AID 1259369); note: nearly all actives have a fitted effect of over 45% in size; note: potency is the fitted concentration of half-maximal effect
# Details: NIH/3T3 Gli1-Luc reporter, Shh antagonist, luminescence 24 h; series mostly up to 92.4 µM
# Procedure, shortened: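 NIH/3T3 stable Gli1-Luc clone, 2,000 cells/well, 4hr settle; cpd + conditioned medium 24hr; Luc reagent 30min RT; luminescence.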
row,Compound,Potency
1,c1ccc(OP(Oc2ccccc2)Oc2ccccc2)cc1,inactive
2,COC(=O)c1ccccc1N,inactive
3,CCOP(=S)(OCC)Oc1cnc2ccccc2n1,27.3 µM (active)
4,CCCN(CCC)N=O,inactive
5,CN(N=O)c1ccccc1,inactive
6,CC(C)OC(=O)Nc1cccc(Cl)c1,inactive
7,CCCCOC(=O)c1ccccc1C(=O)OCCCC,inactive
8,CCCCN(CCCC)SN(C)C(=O)Oc1cccc2c1OC(C)(C)C2,31.1 µM (active) and inactive
9,CC(NC(C)(C)C)C(=O)c1cccc(Cl)c1 (stereo not drawn),inactive
10,CC(C)C#N,inactive
11,Cc1cc(Cl)ccc1O,2.65 µM (active)
12,O=S(=O)(c1ccc(O)cc1)c1ccc(O)cc1,34.4 µM (active)
13,Cc1ccc([N+](=O)[O-])cc1C,inactive
14,C1CN2CCN1CC2,inactive
15,CC(C)(Cl)Cl,inactive
16,CC(C)(C)OOC(=O)c1ccccc1,inactive
17,CCc1cccc(C)c1N(C(=O)CCl)C(C)COC (stereo not drawn),inactive
18,c1ccc2c(c1)Oc1ccccc1O2,inactive

row,Compound,Potency
1,O=[N+]([O-])c1ccc(Oc2ccc(Cl)cc2Cl)cc1,inactive
2,CCC[N+](=O)[O-],inactive
3,Nc1c(Cl)c(Cl)nc(C(=O)O)c1Cl,inactive
4,C#CC(C)(C)NC(=O)c1cc(Cl)cc(Cl)c1,inactive
5,CN(C)CCO,inactive
6,OC(O)C(Cl)(Cl)Cl,inactive
7,CC1C=[C-]C=C1.[C-]#[O+].[C-]#[O+].[C-]#[O+].[Mn],inactive
8,CCN(CC)c1ccccc1,inactive
9,CCC(C)(CC)c1cc(NC(=O)c2c(OC)cccc2OC)on1,6.88 µM (active)
10,CCC12COCN1COC2,inactive
11,CC(C)NC(=O)N1CC(=O)N(c2cc(Cl)cc(Cl)c2)C1=O,10.9 µM (active)
12,C1CC2OC2CC1C1CO1 (stereo not drawn),inactive
13,CC(C#N)CCC#N (stereo not drawn),inactive
14,Nc1ccccc1C(=O)O,inactive
15,CCOP(=S)(OCC)SCCSCC,inactive
16,[O-][Cl+2]([O-])O,inactive
17,Clc1cccc(Cl)c1Cl,inactive

# Biological target: Estrogen receptor beta (Homo sapiens) (UniProt Q92731)
# Sequence (Q92731 whole entry, looked up): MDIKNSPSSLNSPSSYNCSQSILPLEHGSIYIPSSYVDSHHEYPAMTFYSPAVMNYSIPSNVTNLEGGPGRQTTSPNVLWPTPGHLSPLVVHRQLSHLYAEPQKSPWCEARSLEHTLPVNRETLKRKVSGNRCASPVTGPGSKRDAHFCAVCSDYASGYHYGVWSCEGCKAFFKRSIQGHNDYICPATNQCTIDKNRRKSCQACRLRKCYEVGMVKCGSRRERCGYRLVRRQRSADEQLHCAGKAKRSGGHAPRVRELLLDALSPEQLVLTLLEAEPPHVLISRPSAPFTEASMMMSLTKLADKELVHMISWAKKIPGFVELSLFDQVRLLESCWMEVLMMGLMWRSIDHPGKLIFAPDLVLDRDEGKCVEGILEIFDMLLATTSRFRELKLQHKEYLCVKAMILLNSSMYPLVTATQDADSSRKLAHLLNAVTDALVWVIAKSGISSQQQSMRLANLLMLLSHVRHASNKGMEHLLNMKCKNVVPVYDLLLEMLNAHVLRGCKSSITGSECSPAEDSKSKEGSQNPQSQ
# Experiment: qHTS assay to identify small molecule agonists of the estrogen receptor beta (ER-beta) signaling pathway (AID 1259377; active = well fitted activation curve with a large enough effect in the signal ratio in the repeat runs, not every such curve was filed as active; the % refers to the signal ratio; note: potency is the fitted concentration of half-maximal effect)
# Details: ER-beta-UAS-bla HEK293T, beta-lactamase FRET ratio, 16 h; series mostly up to 92.4 µM
# Procedure, shortened: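 Beta-lactamase reporter readout: fluorescence of LiveBLAzer B/G FRET substrate after 2 h at room temperature, following 16 h compound treatment of ER-beta-UAS-bla HEK293T cells at 37C in 2% charcoal-stripped FBS medium.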
row,Compound,Potency
1,c1ccc(OP(Oc2ccccc2)Oc2ccccc2)cc1,inactive
2,COC(=O)c1ccccc1N,inactive
3,CCOP(=S)(OCC)Oc1cnc2ccccc2n1,inactive
4,CCCN(CCC)N=O,inactive
5,CN(N=O)c1ccccc1,inactive
6,CC(C)OC(=O)Nc1cccc(Cl)c1,inactive
7,CCCCOC(=O)c1ccccc1C(=O)OCCCC,inactive
8,Cc1cc(Cl)ccc1O,inactive
9,O=S(=O)(c1ccc(O)cc1)c1ccc(O)cc1,4.35 µM (active) and 4.33 µM (active)
10,Cc1ccc([N+](=O)[O-])cc1C,inactive
11,C1CN2CCN1CC2,inactive
12,CC(C)(C)OOC(=O)c1ccccc1,61.2 µM (active) and inactive
13,CCc1cccc(C)c1N(C(=O)CCl)C(C)COC (stereo not drawn),inactive
14,O=[N+]([O-])c1ccc(Oc2ccc(Cl)cc2Cl)cc1,61.4 µM (active) and inactive
15,CCC[N+](=O)[O-],inactive
16,Nc1c(Cl)c(Cl)nc(C(=O)O)c1Cl,inactive
17,CN(C)CCO,inactive
18,OC(O)C(Cl)(Cl)Cl,inactive
19,CC1C=[C-]C=C1.[C-]#[O+].[C-]#[O+].[C-]#[O+].[Mn],inactive
20,CCN(CC)c1ccccc1,inactive
21,CCC(C)(CC)c1cc(NC(=O)c2c(OC)cccc2OC)on1,inactive
22,C1CC2OC2CC1C1CO1 (stereo not drawn),inactive
23,CC(C#N)CCC#N (stereo not drawn),inactive
24,Nc1ccccc1C(=O)O,inactive
25,CCOP(=S)(OCC)SCCSCC,inactive
26,[O-][Cl+2]([O-])O,inactive
